The structures appear in SMILES notation. About 83,000 compounds went through this panel and 20% of them were active in at least one assay; those are over-represented in the sample as a whole.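 Values shown are percent growth following 48 h exposure of cells in 96-well plates to a single concentration of compound; below 10 was considered active.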 A number with no mark means an inactive call. Activity calls are given as the source filed them.

The values below come from PubChem BioAssay (NCI).

This assay deals with A549/ATCC NSCLC. Briefly: NCI-60 one-dose screen, 48 h (100 = growth as untreated, 0 = no growth, -100 = all killed). The conditions noted are these: 10 µM unless noted. The method, then:
Growth inhibition of the A549/ATCC human Non-Small Cell Lung tumor cell line is measured as a screen for anti-cancer activity. Cells are grown in 96 well plates and exposed to the test compound for 48 hours. Compounds are tested at a single concentration, which is 10^-5 M for most compounds. The reported endpoint is percent growth (GI% or GIPRCNT), where numbers from 0 - 100% represent growth inhibition, and numbers from -100% - 0 represent cell death. For example, a value of 40 represents 60% growth inhibition. A value of 0 means no net growth occurred over the course of the experiment. A value of -40 indicates 40% of cells at the beginning of the experiment died by the end of the experiment. A value of -100 means all cells are dead at the end of the experiment.
NCI-60 Human Tumor Cell Lines Screen was performed using the standard one-dose NCI protocol, which is described in more detail at https://dtp.cancer.gov/discovery_development/nci-60/default.htm.
Compounds with GIPRCNT values below 10 were considered active. Activity score was based on GIPRCNT using the following formula: […]
Score is 0 for GIPRCNT values of 100 or above, 50 for GIPRCNT values of 0, and 100 for GIPRCNT values of -100.
With `Cc1ccc2[nH]c(=S)n(-c3ccc(S(=O)(=O)Nc4ccc(Cl)nn4)cc3)c(=O)c2c1`, the growth was 103%.
With `N#Cc1c(Nc2ccccc2)nn2cc(-c3nc4ccccc4s3)c(N)nc12`, the growth is 80.6%.
For the compound `CCN(CC)CCCCCCNc1cc(OC)cc2cccnc12`, the growth was 80.3%.
With `O=S(=O)(NCCCNc1nccc(-c2c(-c3ccccc3)nc3occn23)n1)c1ccc(Cl)cc1`, the growth is 65.8%.
With `Cc1nn(-c2ccccc2)c(N2CCOCC2)c1/C=N/N=c1\sc2ccccc2n1C` the figure was 87.7%; with `COc1ccc(-c2ncc(-c3ccccc3)[nH]2)cc1OC`, 110%.
With `CS(=O)(=O)OCCN(CCOS(C)(=O)=O)c1ccc(/C=N/Nc2ccc([N+](=O)[O-])cc2[N+](=O)[O-])cc1` the figure was 80.8%; with `O=C1c2ccccc2-c2c1c1c(NCCCO)nc3ccccc3c1n2Cc1ccccc1`, 16%.
The same measure for `CN1CCN(c2cnc(C(=O)Nc3cc(F)cc4cccnc34)cn2)CC1`: 92.4%.
Consider `Cc1ccc2nc3c(cc2c1)CSc1nnc(-c2ccc[nH]c2=S)n1N3`, for which the growth is 99.7%.
On to `COc1ccccc1/C=C1\COc2ccc(-c3ccccc3)cc2C1=O`, for which the growth is 37.8%.
In the case of `CN1C(=O)N(C)C2NC(N/N=C/c3ccccc3)=NC21` (stereo not given), the growth was 100%.
Regarding `COc1ccc(/C=C(/c2ccccc2)[N+](=O)[O-])cc1`, the growth was 5.17% (active).
`CCNNC(=O)[C@@H]1[C@H](c2cc(OC)c(OC)c(OC)c2)c2cc3c(cc2[C@H](O)[C@H]1CO)OCO3`: the growth was 9.99% (active).
The same measure for `COc1ccc(C(=O)c2cc(C)c(OC)c(C)c2)c(OC)c1O`: 14.5%; for `COc1ccccc1/C=N/NC1=NC2C(N1)N(C)C(=O)N2C` (stereo not given): 102%; for `O=S(=O)(NCCCNc1nccc(-c2c(-c3cccc(O)c3)nc3occn23)n1)c1ccc(Br)cc1`: 98.2%.
The same measure for `COc1ccc(C(=O)c2cc3c(N)c(C(=O)Nc4cccc(OC)c4)sc3nc2C)cc1`: 25.3%; for `O=C(CSc1nc2sc3c(c2c(=O)n1Cc1ccccc1)CCCC3)N1CCN(c2ccccc2)CC1`: 73%.
With `COC(=O)N[C@H]1CCc2cc(OC)c(OC)c(OC)c2-c2ccc(SC)c(=O)cc21` the figure was 13.6%; with `COc1ccc(/C=C/C(=O)c2ccc(OC)c(OC)c2)cc1O`, 26.4%; with `COc1cccc(CNCCN2C(=O)c3ccc4c5c(ccc(c35)C2=O)C(=O)N(CCNCc2cccc(OC)c2)C4=O)c1`, 46.2%.
Take `[O-][n+]1ccccc1CCN(O)CCc1cccc[n+]1[O-]`: the growth is 101%.
Regarding `COc1ccc(C(O)c2cc3c(N)c(C(=O)Nc4cccc(Br)c4C)sc3nc2C)cc1` (stereo not given), the growth was 20.5%.
On to `O=S(=O)(NCCNc1nccc(-c2c(-c3cccc(F)c3)nc3occn23)n1)c1cccc2ccccc12`, for which the growth was 44.1%.
Consider `CC(=O)N1c2ccccc2NC2=C(C(=O)N(Cc3ccccc3)C2(C)C)C1c1ccco1` (stereo not given), for which the growth was 22%.
On to `C1=C2CNCC3=Cc4ccc5ccccc5c4OC23Oc2c1ccc1ccccc21`, for which the growth was 50.6%.
Consider `Clc1ccc(N2N=C(c3cccc(Nc4ccncc4)c3)CC2c2ccc(Br)cc2)cc1` (stereo not given), for which the growth is 16.7%.
Regarding `COc1cc2nc(-c3ccc(C(F)(F)F)cc3)cc(OCCN3CCCC3)c2cc1OC`, the growth is 93.5%.
With `CC(C)(C#N)N1CCN(c2ccccc2Cl)CC1`, the growth was 95.1%.
For `COc1cc(COC(=O)CCCCC[P+](c2ccccc2)(c2ccccc2)c2ccccc2)c(OC)c2c1OCO2`, the growth was 81.2%.
The same measure for `O=C(Nc1cccc(C2=NCCN2)c1)c1ccc(OCCCOc2ccc(C(=O)Nc3cccc(C4=NCCN4)c3)cc2)cc1`: -55.3% (active); for `c1ccc(-c2nn(-c3ccccc3)[n+](-c3cccc4ccccc34)n2)cc1`: 23.4%; for `COc1ccccc1N1CCN(C(=O)c2ccc3nc(NC(=O)c4ccc(NCCc5ccccc5)c([N+](=O)[O-])c4)sc3c2)CC1`: 91.3%.
For the compound `Clc1ccc(C2CC(c3cccc(Nc4ccncc4)c3)=NN2c2ccccc2)cc1` (stereo not given), the growth is 27.3%.
Consider `COc1cc(NCC(O)CN(CC(C)C)C2CCCC2)c2ncccc2c1` (stereo not given), for which the growth is 66.1%.
On to `CC1=CC[C@@H]2CC[C@]3(C)[C@H](CC[C@@H]4[C@@]5(C)CCCNC(C)(C)[C@@H]5CC[C@]43C)[C@H]2[C@@H]1C`, for which the growth is -14% (active).
On to `COc1cc(NCCCN(CC(C)C)CC(C)C)c2ncccc2c1`, for which the growth is 80.7%.
For `C/C(=C(/c1ccccc1)c1ccc(OCC(O)CNCCN2CCOCC2)cc1)c1ccccc1` (stereo not given), the growth is 70.8%.
As to `O=C(NCCN1CCOCC1)OCc1nc2nc(Cl)nc(N3CCOCC3)c2[nH]1`, the growth was 68.2%.
